Assay results from PubChem BioAssay AID1053184 (Broad Institute, 2014).
Entries with a potency or affinity are not part of this list. Calls of active or inactive are those of the source.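 How the source made its calls: active means cell killing, with a fitted half-maximal concentration at or below twice the top valid dose tested; inconclusive means flat curve between 30% and 70% signal loss, or poor fit; inactive means effect in the rising direction, plus the rest.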

Assay: A549 cell viability loss – cherry-picked samples, cytotoxicity control, dose response (AID 1053184)
Details: CellTiter-Glo ATP luminescence, 72 h; series mostly up to 26 µM

SMILES | outcome
CO[C@@H](CN(C)Cc1cc(F)ccc1F)[C@@H](C)CN(C(=O)Nc1ccc(C(F)(F)F)cc1)[C@H](C)CO | inactive
CNC[C@@H]1Oc2cc(C#Cc3ccccc3OC)ccc2S(=O)(=O)N([C@H](C)CO)C[C@H]1C | inactive
COc1ccc2c3c(n(C)c2c1)[C@@H](CO)N(CC1CC1)CC31CN(C(=O)c2ccc3c(c2)OCO3)C1 | inactive
N#Cc1cccc(-c2ccc(C3[C@@H]4CN(C(=O)Nc5ccc(C(F)(F)F)cc5)C[C@H]3N4)cc2)c1 (stereo partly specified) | inactive
C[C@H]1CNC(=O)[C@@H](Cc2ccc(C(F)(F)F)cc2)CCn2nncc2COC1 | inactive
CN(C)C(=O)c1cccc(-c2ccc(C3[C@@H]4CN(Cc5ccccc5F)C[C@H]3N4)cc2)c1 (stereo partly specified) | inactive
COc1cc(CN2C[C@@H]3N[C@H](C2)C3c2ccc(-c3ccc(C#N)cc3)cc2)cc(OC)c1 (stereo partly specified) | inactive
COc1cccc(-c2cccc(-c3nc(C(=O)Nc4ccc(-c5ccccc5)cc4)cc4c3[C@@H](CCO)N(S(=O)C(C)(C)C)C4)c2)c1 (stereo partly specified) | inactive
O=S(=O)(c1ccc(F)cc1)N1C[C@@H]2N[C@H](C1)C2c1ccc(/C=C/c2ccccc2)cc1 (stereo partly specified) | inactive
C/C=C/c1ccc([C@H]2[C@@H](CO)N3C(=O)CN(Cc4ccc(F)cc4)C[C@@H]23)cc1 | inactive
C[C@H](CO)N1C[C@H](C)[C@@H](CN(C)Cc2ccccc2)Oc2c(NC(=O)Cc3cn(C)c4ccccc34)cccc2C1=O | inactive
